Source: PubChem BioAssay (NCATS)
Inconclusive results are not listed. Active and inactive are the calls of the source. Unless noted, calls follow the shape of the dose curve; as a rule, active = well fitted inhibition curve with a large enough effect; inconclusive = small, poorly fitted or top-dose-only effect; inactive = flat fitted curve, though single readings scatter.

Each compound was assayed against T1, Tyrosine-protein phosphatase non-receptor type substrate 1 (Homo sapiens) + Leukocyte surface antigen CD47 (Homo sapiens) (UniProt P78324+Q08722) (assay: CD47-SIRPalpha protein protein interaction - LANCE assay qHTS validation (AID 1347057; active = well fitted curve in the direction sought with a large enough effect in the signal ratio, with a control signal flat, not every such curve was filed as active; the % refers to the signal ratio)). Conditions: Recombinant CD47-His / biotin-SIRPalpha, TR-FRET ratio; series mostly up to 38.3 µM.
T1 sequence (P78324 whole entry, looked up, the tested form may be a part): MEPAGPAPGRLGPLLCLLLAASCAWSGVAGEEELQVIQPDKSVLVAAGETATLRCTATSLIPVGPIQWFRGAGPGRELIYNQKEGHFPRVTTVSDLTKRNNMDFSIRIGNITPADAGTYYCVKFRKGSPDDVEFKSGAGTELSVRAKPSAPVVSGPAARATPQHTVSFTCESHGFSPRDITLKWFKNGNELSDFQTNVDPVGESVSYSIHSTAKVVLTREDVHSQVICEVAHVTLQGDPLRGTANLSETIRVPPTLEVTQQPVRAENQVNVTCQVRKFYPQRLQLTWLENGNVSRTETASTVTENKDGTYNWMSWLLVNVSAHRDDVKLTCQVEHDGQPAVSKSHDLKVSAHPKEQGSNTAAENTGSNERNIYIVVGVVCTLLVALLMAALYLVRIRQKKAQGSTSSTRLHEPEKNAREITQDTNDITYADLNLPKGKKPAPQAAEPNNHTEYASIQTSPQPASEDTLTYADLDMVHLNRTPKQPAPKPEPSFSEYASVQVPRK
T1 sequence (Q08722 whole entry, looked up, the tested form may be a part): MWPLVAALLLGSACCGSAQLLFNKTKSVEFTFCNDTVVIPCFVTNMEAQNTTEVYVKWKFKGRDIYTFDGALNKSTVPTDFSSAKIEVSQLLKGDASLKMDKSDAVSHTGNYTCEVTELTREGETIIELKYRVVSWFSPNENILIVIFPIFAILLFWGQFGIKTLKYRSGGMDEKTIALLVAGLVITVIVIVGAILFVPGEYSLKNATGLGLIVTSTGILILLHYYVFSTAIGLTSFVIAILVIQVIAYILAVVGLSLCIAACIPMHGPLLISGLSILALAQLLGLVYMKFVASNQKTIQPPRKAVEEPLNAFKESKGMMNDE
Outline: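 Inhibition of soluble CD47/SIRPalpha ectodomain association by titrated compounds, measured as 665/615 nm time-resolved FRET ratio after sequential 30 min room-temperature incubations.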
For `O=C1NCC2(CCN(CCc3ccccc3)CC2)O1`, the outcome was “inactive”.
In the case of `C[N+](C)(C)CCCCCC[N+](C)(C)C`, the outcome was “inactive”.
`CC(=O)O[C@]1(C(C)=O)CC[C@H]2[C@@H]3C=C(Cl)C4=CC(=O)[C@@H]5C[C@@H]5[C@]4(C)[C@H]3CC[C@@]21C` was tested, and the outcome was “inactive”.
`Clc1ccc(Cn2c(CN3CCCC3)nc3ccccc32)cc1` was tested, and the outcome was “inactive”.
With `CC(C)NCC(O)COc1cccc2[nH]ccc12` (configuration not stated) the outcome was “inactive”.
For `CC1(C)CCC2=C(O1)c1ccccc1C(=O)C2=O`, the outcome was “inactive”.
For `COc1ccc(Cc2nccc3cc(OC)c(OC)cc23)cc1OC`, the outcome was “inactive”.
`CC(C)(C)c1ccc(C(O)CCCN2CCC(C(O)(c3ccccc3)c3ccccc3)CC2)cc1` (configuration not stated) was tested, and the outcome was “inactive”.

The compounds below were run against T1, Tyrosine-protein phosphatase non-receptor type substrate 1 (Homo sapiens) + Leukocyte surface antigen CD47 (Homo sapiens) (assay: CD47-SIRPalpha protein protein interaction - Alpha assay qHTS validation (AID 1347059;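 also: bead proximity luminescence from CD47 binding SIRPalpha after compound preincubation with SIRPalpha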)). Conditions: AlphaScreen CD47-His/biotin-SIRPalpha binding, LOPAC; series mostly up to 38.3 µM.
Outline: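 AlphaScreen signal between CD47-His (12.5 nM) and biotin-SIRPalpha (25 nM) soluble extracellular domains, bead-captured via Ni-NTA and streptavidin. Compounds, in 7-point titrations, met SIRPalpha 30 min before CD47; PBS pH 7.4 with 0.05% IGEPAL.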
For `O=C1NCC2(CCN(CCc3ccccc3)CC2)O1`, the outcome was “inactive”.
With `C[N+](C)(C)CCCCCC[N+](C)(C)C` the outcome was “inactive”.
`Clc1ccc(C(c2ccc(Cl)cc2)n2cc[n+](CC(OCc3ccc(Cl)cc3Cl)c3ccc(Cl)cc3Cl)c2)cc1` (configuration not stated) was tested, and the outcome was “inactive”.
`CC(=O)O[C@]1(C(C)=O)CC[C@H]2[C@@H]3C=C(Cl)C4=CC(=O)[C@@H]5C[C@@H]5[C@]4(C)[C@H]3CC[C@@]21C` was tested, and the outcome was “inactive”.
For `Clc1ccc(Cn2c(CN3CCCC3)nc3ccccc32)cc1`, the outcome was “inactive”.
In the case of `CC(C)NCC(O)COc1cccc2[nH]ccc12` (configuration not stated), the outcome was “inactive”.
In the case of `CC1(C)CCC2=C(O1)c1ccccc1C(=O)C2=O`, the outcome was “inactive”.
For `COc1ccc(Cc2nccc3cc(OC)c(OC)cc23)cc1OC`, the outcome was “inactive”.
In the case of `CC(C)(C)c1ccc(C(O)CCCN2CCC(C(O)(c3ccccc3)c3ccccc3)CC2)cc1` (configuration not stated), the outcome was “inactive”.
